The supplement of paper PMC11732987, “Enantioselective OTUD7B fragment discovery through chemoproteomics screening and high-throughput optimisation” (Communications Chemistry, 2025)

Assays:
Test in all cases: log2 ratio of Biotin-Ahx-Ub-VS probe labelling (fragment/DMSO); higher = less target engagement (more negative = stronger competition), active = hit call of the paper (q ≤ 0.05, log2 ratio ≤ -1)
Conditions in all cases: compound concentration: 200 uM; treatment time: 3 h
[1] = target: USP16 (UniProt Q9Y5T5)
Summary of the method: (§1)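 Labelled DUBs from HEK293T lysate were NeutrAvidin-enriched, digested with LysC and trypsin, and run by diaPASEF LC-MS/MS. Before that, each 495 µg sample in Tris/CHAPS/IGEPAL buffer with protease inhibitors was treated in triplicate with fragment at 200 µM or vehicle for 3 h, then with Biotin-Ahx-Ub-VS at 0.5 µM final for 1 h. Values are average log2 ratios of fragment over vehicle by unpaired t-test, based on global-median-normalised Spectronaut label-free quantities from proteins with ≥2 unique peptides.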

[2] = target: T1, USP19 (UniProt O94966)
T1 sequence (whole entry): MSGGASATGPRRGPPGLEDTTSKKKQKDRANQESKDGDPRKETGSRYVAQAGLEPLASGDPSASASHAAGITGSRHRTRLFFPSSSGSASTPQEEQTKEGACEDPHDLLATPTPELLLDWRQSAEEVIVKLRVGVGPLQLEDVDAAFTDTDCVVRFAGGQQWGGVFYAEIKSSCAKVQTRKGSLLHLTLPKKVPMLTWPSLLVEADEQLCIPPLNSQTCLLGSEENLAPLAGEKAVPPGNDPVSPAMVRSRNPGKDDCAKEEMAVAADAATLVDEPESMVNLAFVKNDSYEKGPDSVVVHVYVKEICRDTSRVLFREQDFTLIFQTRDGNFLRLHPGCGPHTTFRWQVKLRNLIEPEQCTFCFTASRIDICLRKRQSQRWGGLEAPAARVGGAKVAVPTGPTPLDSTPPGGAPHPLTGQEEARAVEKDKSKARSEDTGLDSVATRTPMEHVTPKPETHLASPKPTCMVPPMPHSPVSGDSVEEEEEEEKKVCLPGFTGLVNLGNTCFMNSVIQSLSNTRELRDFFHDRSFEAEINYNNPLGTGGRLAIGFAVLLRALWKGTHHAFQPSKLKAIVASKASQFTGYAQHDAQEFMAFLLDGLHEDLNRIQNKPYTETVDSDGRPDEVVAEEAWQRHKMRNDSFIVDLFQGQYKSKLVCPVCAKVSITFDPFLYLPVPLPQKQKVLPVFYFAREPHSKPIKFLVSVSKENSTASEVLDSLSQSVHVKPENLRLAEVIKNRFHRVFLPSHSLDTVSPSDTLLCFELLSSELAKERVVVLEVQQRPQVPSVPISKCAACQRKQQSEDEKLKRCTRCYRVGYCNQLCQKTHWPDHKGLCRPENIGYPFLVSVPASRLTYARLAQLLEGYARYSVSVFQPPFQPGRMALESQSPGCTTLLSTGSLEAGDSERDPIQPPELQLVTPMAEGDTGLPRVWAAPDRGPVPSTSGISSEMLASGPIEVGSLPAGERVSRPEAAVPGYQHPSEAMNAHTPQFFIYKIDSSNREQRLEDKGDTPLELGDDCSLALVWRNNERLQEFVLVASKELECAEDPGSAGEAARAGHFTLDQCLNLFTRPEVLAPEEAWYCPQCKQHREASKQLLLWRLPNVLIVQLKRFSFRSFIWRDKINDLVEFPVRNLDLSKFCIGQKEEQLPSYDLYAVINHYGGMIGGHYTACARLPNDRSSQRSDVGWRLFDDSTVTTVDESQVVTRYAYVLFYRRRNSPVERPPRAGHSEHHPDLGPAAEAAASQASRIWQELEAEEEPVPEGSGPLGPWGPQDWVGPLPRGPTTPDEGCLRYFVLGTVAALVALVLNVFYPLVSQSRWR
Summary of the method: as §1

[3] = target: USP24 (UniProt Q9UPU5)
Summary of the method: as §1

[4] = target: T2, USP25 (UniProt Q9UHP3)
T2 sequence (whole entry): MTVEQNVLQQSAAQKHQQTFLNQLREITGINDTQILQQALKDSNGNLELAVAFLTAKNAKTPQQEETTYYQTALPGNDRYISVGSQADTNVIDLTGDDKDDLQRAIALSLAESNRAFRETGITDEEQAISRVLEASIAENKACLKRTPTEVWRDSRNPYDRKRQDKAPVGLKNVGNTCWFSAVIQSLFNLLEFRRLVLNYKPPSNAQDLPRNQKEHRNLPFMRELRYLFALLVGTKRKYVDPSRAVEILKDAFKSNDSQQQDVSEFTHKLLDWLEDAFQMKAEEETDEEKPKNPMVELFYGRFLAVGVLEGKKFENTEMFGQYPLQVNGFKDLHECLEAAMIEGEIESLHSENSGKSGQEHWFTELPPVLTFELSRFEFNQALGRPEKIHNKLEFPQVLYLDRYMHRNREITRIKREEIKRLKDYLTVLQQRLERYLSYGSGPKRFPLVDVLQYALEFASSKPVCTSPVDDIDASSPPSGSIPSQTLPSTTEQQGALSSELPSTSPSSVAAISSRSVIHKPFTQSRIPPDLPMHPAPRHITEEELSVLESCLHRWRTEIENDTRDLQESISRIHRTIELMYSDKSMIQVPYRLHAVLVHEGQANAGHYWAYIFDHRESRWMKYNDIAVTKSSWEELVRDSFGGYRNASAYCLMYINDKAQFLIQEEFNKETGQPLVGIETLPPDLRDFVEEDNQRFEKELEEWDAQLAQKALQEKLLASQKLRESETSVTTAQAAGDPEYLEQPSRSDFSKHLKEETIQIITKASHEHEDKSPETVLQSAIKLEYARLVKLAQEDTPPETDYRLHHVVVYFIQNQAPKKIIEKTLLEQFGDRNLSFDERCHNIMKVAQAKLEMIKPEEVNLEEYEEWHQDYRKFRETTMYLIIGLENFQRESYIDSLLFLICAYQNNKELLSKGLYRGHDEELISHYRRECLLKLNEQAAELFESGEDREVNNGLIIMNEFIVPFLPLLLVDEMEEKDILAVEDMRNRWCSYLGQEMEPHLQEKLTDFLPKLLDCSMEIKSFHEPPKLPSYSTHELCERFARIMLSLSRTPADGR
Summary of the method: as §1

[5] = target: T3, USP28 (UniProt Q96RU2)
T3 sequence (whole entry): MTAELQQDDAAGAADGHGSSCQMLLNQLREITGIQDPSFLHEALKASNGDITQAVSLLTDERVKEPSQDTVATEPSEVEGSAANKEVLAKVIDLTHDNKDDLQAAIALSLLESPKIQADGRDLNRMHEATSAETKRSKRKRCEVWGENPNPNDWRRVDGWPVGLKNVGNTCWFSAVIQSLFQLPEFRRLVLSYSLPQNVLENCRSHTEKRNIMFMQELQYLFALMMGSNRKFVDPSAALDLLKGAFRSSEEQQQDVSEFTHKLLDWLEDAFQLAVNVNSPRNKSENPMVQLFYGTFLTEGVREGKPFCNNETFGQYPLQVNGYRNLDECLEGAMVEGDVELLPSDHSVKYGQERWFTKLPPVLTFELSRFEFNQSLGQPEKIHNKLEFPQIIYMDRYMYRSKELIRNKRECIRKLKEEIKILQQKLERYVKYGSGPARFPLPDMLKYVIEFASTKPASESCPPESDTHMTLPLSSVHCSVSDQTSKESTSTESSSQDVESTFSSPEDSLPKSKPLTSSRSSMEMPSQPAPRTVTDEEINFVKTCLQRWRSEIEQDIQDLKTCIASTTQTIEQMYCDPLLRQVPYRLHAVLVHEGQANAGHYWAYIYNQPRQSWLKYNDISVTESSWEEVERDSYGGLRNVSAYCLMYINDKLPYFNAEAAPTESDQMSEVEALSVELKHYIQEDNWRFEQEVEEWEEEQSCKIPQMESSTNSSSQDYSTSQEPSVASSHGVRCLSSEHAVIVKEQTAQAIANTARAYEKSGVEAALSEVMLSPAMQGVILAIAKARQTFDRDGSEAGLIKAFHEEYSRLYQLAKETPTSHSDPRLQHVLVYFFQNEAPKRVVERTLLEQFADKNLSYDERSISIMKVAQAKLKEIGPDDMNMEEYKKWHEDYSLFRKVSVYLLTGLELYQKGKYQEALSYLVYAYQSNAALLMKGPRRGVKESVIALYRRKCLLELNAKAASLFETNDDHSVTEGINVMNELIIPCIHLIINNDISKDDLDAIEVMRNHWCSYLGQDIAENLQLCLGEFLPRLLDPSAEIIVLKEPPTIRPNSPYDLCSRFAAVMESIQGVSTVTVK
Summary of the method: as §1

Measured: log2 ratio of Biotin-Ahx-Ub-VS probe labelling

Sequence of USP16 (Q9Y5T5 whole entry, looked up, the tested form may be a part): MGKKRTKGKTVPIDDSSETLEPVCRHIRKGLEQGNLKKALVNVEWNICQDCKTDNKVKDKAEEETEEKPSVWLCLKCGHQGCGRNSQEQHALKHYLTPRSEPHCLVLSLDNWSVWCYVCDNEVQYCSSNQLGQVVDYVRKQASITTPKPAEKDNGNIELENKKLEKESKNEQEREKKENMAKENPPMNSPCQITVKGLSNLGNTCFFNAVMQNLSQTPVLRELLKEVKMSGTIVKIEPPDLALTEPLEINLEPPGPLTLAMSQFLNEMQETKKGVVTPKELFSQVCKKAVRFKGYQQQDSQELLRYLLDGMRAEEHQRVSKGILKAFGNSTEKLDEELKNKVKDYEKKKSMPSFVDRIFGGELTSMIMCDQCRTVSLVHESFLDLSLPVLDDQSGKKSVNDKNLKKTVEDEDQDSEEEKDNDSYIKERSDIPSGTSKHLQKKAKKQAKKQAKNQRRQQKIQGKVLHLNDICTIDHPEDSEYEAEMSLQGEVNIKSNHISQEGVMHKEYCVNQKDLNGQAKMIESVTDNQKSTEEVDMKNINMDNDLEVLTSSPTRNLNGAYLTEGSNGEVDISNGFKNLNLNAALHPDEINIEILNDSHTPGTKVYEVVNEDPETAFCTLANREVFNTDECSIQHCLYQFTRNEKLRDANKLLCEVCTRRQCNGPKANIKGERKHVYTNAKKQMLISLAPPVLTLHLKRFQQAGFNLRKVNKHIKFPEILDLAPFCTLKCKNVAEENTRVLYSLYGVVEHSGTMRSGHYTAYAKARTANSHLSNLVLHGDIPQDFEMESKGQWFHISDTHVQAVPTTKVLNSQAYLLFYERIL
Sequence of USP24 (Q9UPU5 whole entry): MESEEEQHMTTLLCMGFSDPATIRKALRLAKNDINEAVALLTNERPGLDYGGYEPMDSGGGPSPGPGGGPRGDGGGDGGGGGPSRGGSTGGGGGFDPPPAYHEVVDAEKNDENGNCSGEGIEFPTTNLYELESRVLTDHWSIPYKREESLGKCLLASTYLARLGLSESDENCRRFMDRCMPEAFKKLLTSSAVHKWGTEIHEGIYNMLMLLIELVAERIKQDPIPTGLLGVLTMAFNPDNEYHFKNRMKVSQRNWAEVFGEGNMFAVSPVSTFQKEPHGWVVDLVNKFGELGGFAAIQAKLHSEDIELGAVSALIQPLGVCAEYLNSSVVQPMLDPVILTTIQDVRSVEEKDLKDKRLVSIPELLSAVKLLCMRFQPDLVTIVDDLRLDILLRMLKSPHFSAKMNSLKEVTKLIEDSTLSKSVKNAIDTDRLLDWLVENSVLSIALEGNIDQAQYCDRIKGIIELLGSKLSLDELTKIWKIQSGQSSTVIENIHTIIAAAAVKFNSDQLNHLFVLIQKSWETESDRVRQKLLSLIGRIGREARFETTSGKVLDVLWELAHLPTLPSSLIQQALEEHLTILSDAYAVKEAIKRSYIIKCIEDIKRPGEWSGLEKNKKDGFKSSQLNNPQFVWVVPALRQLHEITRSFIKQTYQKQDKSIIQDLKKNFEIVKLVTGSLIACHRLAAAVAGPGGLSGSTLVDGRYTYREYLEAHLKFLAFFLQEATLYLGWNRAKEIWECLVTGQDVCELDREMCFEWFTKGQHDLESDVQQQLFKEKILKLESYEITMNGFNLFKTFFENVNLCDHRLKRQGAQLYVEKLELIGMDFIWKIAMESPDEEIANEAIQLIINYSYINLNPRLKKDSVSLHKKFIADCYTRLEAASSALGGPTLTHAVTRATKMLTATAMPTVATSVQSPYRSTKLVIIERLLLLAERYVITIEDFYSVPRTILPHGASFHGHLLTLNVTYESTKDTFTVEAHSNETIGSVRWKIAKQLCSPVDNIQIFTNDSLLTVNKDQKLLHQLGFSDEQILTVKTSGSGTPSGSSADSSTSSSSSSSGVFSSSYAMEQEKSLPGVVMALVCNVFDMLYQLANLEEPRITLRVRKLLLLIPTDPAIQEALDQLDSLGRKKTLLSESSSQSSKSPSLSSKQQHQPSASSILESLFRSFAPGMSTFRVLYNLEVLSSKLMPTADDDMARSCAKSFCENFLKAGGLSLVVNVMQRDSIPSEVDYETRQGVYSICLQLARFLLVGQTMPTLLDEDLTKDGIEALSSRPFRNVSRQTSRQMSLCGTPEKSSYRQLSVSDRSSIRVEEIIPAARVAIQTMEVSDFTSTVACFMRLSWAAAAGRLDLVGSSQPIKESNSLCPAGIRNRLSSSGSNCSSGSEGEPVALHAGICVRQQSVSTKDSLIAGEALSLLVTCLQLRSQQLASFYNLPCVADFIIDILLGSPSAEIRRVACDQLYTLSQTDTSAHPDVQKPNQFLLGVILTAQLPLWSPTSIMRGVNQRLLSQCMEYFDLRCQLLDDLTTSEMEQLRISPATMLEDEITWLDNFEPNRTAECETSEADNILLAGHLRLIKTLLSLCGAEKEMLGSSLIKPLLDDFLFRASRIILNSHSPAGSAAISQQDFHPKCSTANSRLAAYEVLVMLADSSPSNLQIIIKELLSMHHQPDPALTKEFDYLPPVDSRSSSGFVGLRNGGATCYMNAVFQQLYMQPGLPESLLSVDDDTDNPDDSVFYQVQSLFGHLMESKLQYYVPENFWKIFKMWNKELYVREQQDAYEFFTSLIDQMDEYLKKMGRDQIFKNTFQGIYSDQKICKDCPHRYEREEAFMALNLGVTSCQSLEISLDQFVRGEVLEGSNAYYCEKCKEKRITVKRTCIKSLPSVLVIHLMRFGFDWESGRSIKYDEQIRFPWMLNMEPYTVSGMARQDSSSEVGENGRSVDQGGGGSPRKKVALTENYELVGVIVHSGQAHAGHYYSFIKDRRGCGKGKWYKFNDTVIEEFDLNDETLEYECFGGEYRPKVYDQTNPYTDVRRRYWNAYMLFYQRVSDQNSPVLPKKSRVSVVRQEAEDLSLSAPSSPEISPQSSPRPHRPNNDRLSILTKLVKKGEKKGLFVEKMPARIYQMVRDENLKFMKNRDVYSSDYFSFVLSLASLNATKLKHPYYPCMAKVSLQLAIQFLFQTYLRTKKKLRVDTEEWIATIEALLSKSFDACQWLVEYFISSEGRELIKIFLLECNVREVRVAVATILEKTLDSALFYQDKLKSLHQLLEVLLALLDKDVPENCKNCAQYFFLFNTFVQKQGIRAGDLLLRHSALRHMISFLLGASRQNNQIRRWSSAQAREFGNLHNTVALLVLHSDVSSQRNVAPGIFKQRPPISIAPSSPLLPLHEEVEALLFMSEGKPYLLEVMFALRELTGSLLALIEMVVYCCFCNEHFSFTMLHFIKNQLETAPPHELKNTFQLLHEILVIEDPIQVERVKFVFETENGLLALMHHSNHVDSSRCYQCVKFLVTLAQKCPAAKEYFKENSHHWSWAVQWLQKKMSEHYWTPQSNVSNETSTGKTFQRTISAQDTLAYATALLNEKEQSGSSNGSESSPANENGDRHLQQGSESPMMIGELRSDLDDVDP

O=C(CCl)NCc1ccc2c(c1)OCO2
inactive: [1] 0.0675 | [2] -0.272 | [3] -0.3 | [4] -0.0121 | [5] -0.566
